Reference: PubChem BioAssay (NCI)
About 79,000 compounds went through this panel and 15% of them were active in at least one assay; those are over-represented in the sample as a whole. Activity calls are given as the source filed them. Cut-off read from the data, not from the text of the source: active = growth inhibition above about 70%; inactive = the rest. Residues, ends and D or L forms follow the SMILES beside them. *: point of attachment. Fmoc = O=C(OCC1c2ccccc2-c2ccccc21)*; Boc = CC(C)(C)OC(=O)*

assay: NCI Yeast Anticancer Drug Screen. Data for the rad14 strain (AID 159);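 note: 0% = growth of vehicle-treated control cultures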; conditions: S. cerevisiae rad14 strain growth inhibition; at 1.2 µM; active compounds read high
Summary of the method: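 Compound-treated yeast with a defined DNA-repair lesion; growth inhibition normalised to vehicle-treated cultures.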

SMILES | growth inhibition
CC(C)C(=O)CC(Sc1ccc(N)cc1)c1ccccc1 (stereo unspecified) | 1% (inactive)
CC(C)OP(=O)(OC(C)C)/C(Cl)=N/Nc1ccc([N+](=O)[O-])cc1 | -8% (inactive)
O=[N+]([O-])c1cc(Cl)ccc1S(=O)(=O)c1ccc(Cl)cc1[N+](=O)[O-] | -15% (inactive)
CCCCCCNCCCNc1c2cc(OC)ccc2nc2cccc([N+](=O)[O-])c12 | 7% (inactive)
N#CCC(=O)N/N=C(\c1ccccc1)C(c1ccccc1)C1(O)C(=O)Nc2c(Cl)ccc(Cl)c21 (stereo unspecified) | 3% (inactive)
CN(C)CCNCCCNc1c2ccccc2nc2cccc([N+](=O)[O-])c12 | -2% (inactive)
CCC[CH2][Ge]([CH2]CCC)([CH2]CCC)[O]C(=O)C(O)c1ccccc1 (stereo unspecified) | -3% (inactive)
COc1ccc(-c2cc(-c3cc(C)cc(Cl)c3O)nc3[nH]c(=S)[nH]c(=S)c23)cc1 | 1% (inactive)
O=[N+]([O-])c1ccc(/C=C\c2ccc3c(c2)OCO3)c([N+](=O)[O-])c1 | 1% (inactive)
O=C1c2ccccc2N2OC3(N4CCCC4)CCCCC3C12c1ccccc1 (stereo unspecified) | -23% (inactive)
CC(C)OC(=O)NNc1cc(Cl)ccc1Cl | -4% (inactive)
CC1(C)OC(=O)C(=Cc2ccc([N+](=O)[O-])s2)C(=O)O1 | -12% (inactive)
CCN(CC)CCCNc1ccc([N+](=O)[O-])c2nc3ccc(OC)cc3c(NCCCN(CC)CC)c12 | -1% (inactive)
COc1cccc(/C=C2\S/C(=N/Nc3nc(-c4ccc([N+](=O)[O-])cc4)cs3)NC2=O)c1O | 0% (inactive)
OC(Cc1cccc2ccccc12)CN1CCC(c2ccccc2)CC1 (stereo unspecified) | 71% (active)
O=[N+]([O-])c1cc[n+]([O-])c(Cl)c1 | 1% (inactive)
CCCNC(=O)OCc1c(COC(=O)NCCC)c(-c2ccc(Cl)c(Cl)c2)n2c1CCC2 | -28% (inactive)

SMILES | growth inhibition
CC1(C)CC(=O)C(C(=O)Nc2cccs2)=C(O)C1 | -10% (inactive)
O=C(NO)c1coc2ccccc2c1=O | 0% (inactive)
COc1ccc(C(C)c2cc3c(cc2OCC(C)=O)OCO3)cc1 (stereo unspecified) | -2% (inactive)
CCS(=O)(=O)Nc1ccc(Nc2c3ccccc3nc3ccccc23)c(OC)c1 | -40% (inactive)
O=S(=O)(c1ccccc1)N1CN2CN(C1)CN(S(=O)(=O)c1ccccc1)C2 | -16% (inactive)
CC1=NN(C(=O)c2ccccc2O)C(=O)/C1=C/c1ccco1 | -1% (inactive)
O=C1C=C(Br)C(=O)c2ccccc21 | 10% (inactive)
C[N+](C)([O-])CCCNc1c2ccccc2nc2cccc([N+](=O)[O-])c12 | 41% (inactive)
Cc1cccc2c(NCCCN(C)C)c3c([N+](=O)[O-])ccc(C)c3nc12 | 98% (active)
OC1(c2ccccc2)C2CC=CC2C1(c1ccccc1)c1ccccc1 (stereo unspecified) | -3% (inactive)
C[n+]1c(-c2ccc(/C=N/NC(=O)c3ccc(C(=O)N/N=C/c4ccc(-c5cn6ccccc6[n+]5C)cc4)cc3)cc2)cn2ccccc21 | -1% (inactive)
CCN(CC)CCC(=O)Nc1ccc2sc3ccccc3c(=O)c2n1 | -1% (inactive)
O=[N+]([O-])c1ccc2nc(=S)[nH]n2c1 | 3% (inactive)
O=C(c1ccccc1)[C@H]1Nc2ccc(Cl)cc2[C@H]2OCCC[C@@H]12 | -40% (inactive)
COc1cc([N+](=O)[O-])c2ncccc2c1Br | 35% (inactive)
CC(C)(C)OC(=O)NCCCCC(NC(=O)C(Cc1c[nH]c2ccccc12)NC(=O)OCC1c2ccccc2-c2ccccc21)C(=O)O (stereo unspecified) (Fmoc-Trp-Lys(Boc)-OH; configuration not given here) | -1% (inactive)

same assay, conditions: S. cerevisiae rad14 strain growth inhibition; at 3.7 µM; active compounds read high

SMILES | growth inhibition
CC(C)C(=O)CC(Sc1ccc(N)cc1)c1ccccc1 (stereo unspecified) | 2% (inactive)
CC(C)OP(=O)(OC(C)C)/C(Cl)=N/Nc1ccc([N+](=O)[O-])cc1 | 6% (inactive)
O=[N+]([O-])c1cc(Cl)ccc1S(=O)(=O)c1ccc(Cl)cc1[N+](=O)[O-] | -11% (inactive)
CCCCCCNCCCNc1c2cc(OC)ccc2nc2cccc([N+](=O)[O-])c12 | 55% (inactive)
N#CCC(=O)N/N=C(\c1ccccc1)C(c1ccccc1)C1(O)C(=O)Nc2c(Cl)ccc(Cl)c21 (stereo unspecified) | 7% (inactive)
CN(C)CCNCCCNc1c2ccccc2nc2cccc([N+](=O)[O-])c12 | 46% (inactive)
CCC[CH2][Ge]([CH2]CCC)([CH2]CCC)[O]C(=O)C(O)c1ccccc1 (stereo unspecified) | -7% (inactive)
COc1ccc(-c2cc(-c3cc(C)cc(Cl)c3O)nc3[nH]c(=S)[nH]c(=S)c23)cc1 | 4% (inactive)
O=[N+]([O-])c1ccc(/C=C\c2ccc3c(c2)OCO3)c([N+](=O)[O-])c1 | 2% (inactive)
O=C1c2ccccc2N2OC3(N4CCCC4)CCCCC3C12c1ccccc1 (stereo unspecified) | -20% (inactive)
CC(C)OC(=O)NNc1cc(Cl)ccc1Cl | 3% (inactive)
CC1(C)OC(=O)C(=Cc2ccc([N+](=O)[O-])s2)C(=O)O1 | -5% (inactive)
CCN(CC)CCCNc1ccc([N+](=O)[O-])c2nc3ccc(OC)cc3c(NCCCN(CC)CC)c12 | 0% (inactive)
COc1cccc(/C=C2\S/C(=N/Nc3nc(-c4ccc([N+](=O)[O-])cc4)cs3)NC2=O)c1O | 3% (inactive)
OC(Cc1cccc2ccccc12)CN1CCC(c2ccccc2)CC1 (stereo unspecified) | 75% (active)
O=[N+]([O-])c1cc[n+]([O-])c(Cl)c1 | 5% (inactive)
CCCNC(=O)OCc1c(COC(=O)NCCC)c(-c2ccc(Cl)c(Cl)c2)n2c1CCC2 | -3% (inactive)

SMILES | growth inhibition
CC1(C)CC(=O)C(C(=O)Nc2cccs2)=C(O)C1 | 2% (inactive)
O=C(NO)c1coc2ccccc2c1=O | -1% (inactive)
COc1ccc(C(C)c2cc3c(cc2OCC(C)=O)OCO3)cc1 (stereo unspecified) | -3% (inactive)
CCS(=O)(=O)Nc1ccc(Nc2c3ccccc3nc3ccccc23)c(OC)c1 | -36% (inactive)
O=S(=O)(c1ccccc1)N1CN2CN(C1)CN(S(=O)(=O)c1ccccc1)C2 | -16% (inactive)
CC1=NN(C(=O)c2ccccc2O)C(=O)/C1=C/c1ccco1 | 15% (inactive)
O=C1C=C(Br)C(=O)c2ccccc21 | 24% (inactive)
C[N+](C)([O-])CCCNc1c2ccccc2nc2cccc([N+](=O)[O-])c12 | 90% (active)
Cc1cccc2c(NCCCN(C)C)c3c([N+](=O)[O-])ccc(C)c3nc12 | 98% (active)
OC1(c2ccccc2)C2CC=CC2C1(c1ccccc1)c1ccccc1 (stereo unspecified) | 4% (inactive)
C[n+]1c(-c2ccc(/C=N/NC(=O)c3ccc(C(=O)N/N=C/c4ccc(-c5cn6ccccc6[n+]5C)cc4)cc3)cc2)cn2ccccc21 | 3% (inactive)
CCN(CC)CCC(=O)Nc1ccc2sc3ccccc3c(=O)c2n1 | 5% (inactive)
O=[N+]([O-])c1ccc2nc(=S)[nH]n2c1 | -1% (inactive)
O=C(c1ccccc1)[C@H]1Nc2ccc(Cl)cc2[C@H]2OCCC[C@@H]12 | -23% (inactive)
COc1cc([N+](=O)[O-])c2ncccc2c1Br | 51% (inactive)
CC(C)(C)OC(=O)NCCCCC(NC(=O)C(Cc1c[nH]c2ccccc12)NC(=O)OCC1c2ccccc2-c2ccccc21)C(=O)O (stereo unspecified) (Fmoc-Trp-Lys(Boc)-OH; configuration not given here) | 0% (inactive)
